Data as given in PubChem BioAssay AID1053143 (Broad Institute, 2014).
Out of some 3,400 compounds screened, about 120 (3.5%) were called active. No rule for the calls is given here. The list is a sample of the results. Potency and affinity values are given separately.

Assay: viability loss in HepG2 hepatoma cells – cell-based, ATP luminescence, cherry-pick, activator set 2, cytotoxicity control, dose response (AID 1053143)
Details: CellTiter-Glo ATP luminescence, 72 h; series mostly up to 26 µM; activity change, negative = cytotoxicity: at the top concentration

| SMILES | activity change, negative = cytotoxicity |
| --- | --- |
| Cc1nn(Cc2ccccc2Cl)c(Cl)c1C(=O)NCCc1ccccc1 | 1.52% (inactive) |
| CN(C)C(=O)c1ccc(-c2cc(C(F)(F)F)nn2C)s1 | -17.9% (inactive) |
| O=C(COc1ccc(Cl)cc1)Nc1ncc([N+](=O)[O-])s1 | -16.9% (inactive) |
| Cc1ccnc(NC(=O)c2ccc([N+](=O)[O-])s2)c1 | -23.6% (inactive) |
| Brc1ccccc1-c1nc2c3ccccc3ncn2n1 | -16.9% (inactive) |
| O=c1[nH]c2ccccc2nc1-c1cccs1 | -22% (inactive) |
| Cc1nc2nc(-c3cccs3)cn2nc1C | -15.8% (inactive) |
| COc1ccc(-c2ccc(SCC(=O)Nc3cc(C)on3)nn2)cc1OC | -11.4% (inactive) |
| Cc1ccc(C(=O)OCC(=O)c2ccccc2)cc1 | 3.4% (inactive) |
| Cc1nc(SCC(=O)c2cccs2)c2oc3ccccc3c2n1 | -3.26% (inactive) |
| COc1ccccc1/C=C/C(=O)Oc1cccc2cccnc12 | -14.1% (inactive) |
| O=C(/C=C/c1ccco1)Nc1cccnc1 | -4.29% (inactive) |
| CCc1ccc(NC(=O)c2cccnc2)cc1 | 4.52% (inactive) |
| CS(=O)(=O)N1CCc2nc(-c3ccccc3)sc2C1 | 0.131% (inactive) |
| Cc1ccc(/C=N/NC(=O)c2ccco2)cc1 | 7.95% (inactive) |
| O=C(Nc1ccccc1F)Nc1ccccc1F | 15.9% [at 12 µM] (inactive) |
| COc1ccc(NC(=O)c2c(NC(=O)CCC(=O)O)sc(-c3ccccc3)c2C)cc1 | -7.68% (inactive) |
| CCCC(=O)Nc1sc(C(=O)Nc2cccc(N)c2)c(C)c1C(=O)OC | -11.7% (inactive) |
| Cc1ccc(CCC(=O)Nc2ccccc2F)s1 | 22.1% (inactive) |
| c1ccc(Cn2c(-c3ccco3)nc3nc4ccccc4nc32)cc1 | -16.9% (inactive) |
| Cc1scc(C(=O)N/N=C/c2ccc(Cl)s2)c1C | -1.2% (inactive) |
| COc1ccc(-c2cn3cccc(C)c3n2)cc1Br | -4.83% (inactive) |
| O=c1c2ccccc2nc2c3ccccc3c(NCc3ccccn3)nn12 | -3.53% [at 6 µM] (inactive) |
| C=CCSc1cc(C)nc2c(-c3ccccc3)cnn12 | -26% (inactive) |
| Cc1cc(C)n(-c2cc(C(C)(C)C)nc3c(-c4ccccc4)cnn23)n1 | -9.79% (inactive) |
| CC(C)(C)c1cc(NCCCn2ccnc2)n2ncc(-c3ccccc3)c2n1 | -19.6% (inactive) |
| CN(C)c1ccc(C#Cc2ccc3cc(CCCO)oc(=O)c3c2)cc1 | 1.77% (inactive) |
| Cc1ccc(-n2nc3c(n2)/C(=N/O)CC/C3=N\O)cc1 | -13.2% (inactive) |

| SMILES | activity change, negative = cytotoxicity |
| --- | --- |
| CCCCCC(=O)Nc1nc2ccccc2[nH]1 | -10% (inactive) |
| Cc1ccc(-c2csc(NC(=O)c3cccc(C)c3)c2C(=O)O)cc1 | -4.95% (inactive) |
| N/C(=N\OC(=O)COc1ccccc1)c1ccccn1 | -7.81% (inactive) |
| CCCCNc1c(-c2ccc(SC3CCCCC3)cc2)nc2ccccn12 | -6.41% (inactive) |
| O=c1[nH]c(/C=C/c2ccc(Br)cc2)nc2ccccc12 | -13.3% [at 12 µM] (inactive) |
| c1ccc([C@H]2CN3C(=N2)Sc2ccccc23)cc1 | -21.7% [at 12 µM] (inactive) |
| O=C(NC1CCCCC1)c1cc(-c2cccs2)on1 | -1.19% (inactive) |
| O=C(NC1CCCC1)c1cc(-c2ccc(Cl)cc2)on1 | -11.1% (inactive) |
| COc1cc2nn(-c3ccccc3N)nc2cc1OC | -9.19% (inactive) |
| CCOC(=O)c1sc(NC(=O)C2CCC2)cc1C | -22.4% (inactive) |
| Cc1ccc(NC(=O)c2sccc2C)nc1 | -18% (inactive) |
| Cc1csc(NC(=O)Nc2cccc(Cl)c2)n1 | -9.02% (inactive) |
| CCOC(=O)c1sc(NC(=O)Nc2ccc(Cl)cc2)nc1C | -4.05% [at 12 µM] (inactive) |
| Cc1ccc(C(=O)/C=C/Nc2ccccc2C(N)=O)cc1 | -20.8% (inactive) |
| Cn1cccc1C(=O)Nc1ccc(N2CCOCC2)cc1 | -18.9% (inactive) |
| COc1cccc2nc3cc(C)c(C)cc3nc12 | -12.1% (inactive) |
| CCCC1CCC(c2ccc(OCC)cc2)=CC1=O (stereo not given) | -5.38% (inactive) |
| Cc1ccc2nc(SCC(=O)c3ccc(O)cc3O)[nH]c2c1 | -3.55% (inactive) |
| Fc1ccccc1COc1ccc(/C=N/n2cnnc2)cc1 | -11% (inactive) |
| Fc1ccccc1Cn1nnc(-c2ccc3c(c2)OCO3)n1 | -26.9% (inactive) |
| CCN1C(=O)S/C(=C\c2ccc(N3CCOCC3)cc2C)C1=O | 21.6% (inactive) |
| Cn1c(=NC(=O)c2cnccn2)sc2ccccc21 | -11.9% (inactive) |
| O=C(Nc1nc2c(F)cccc2s1)c1ccco1 | -9.02% (inactive) |
| Cc1sc(NC(=O)C2CCCCC2)c(C#N)c1-c1ccccc1 | -2.58% (inactive) |
| COc1ccc2oc(C(=O)Nc3ccccn3)c(C)c2c1 | -22.9% (inactive) |
| CCOc1ccc2oc(C(=O)Nc3nccs3)c(C)c2c1 | -0.418% (inactive) |
| COc1ccc(N=C2SC(CC(=O)Nc3ccccc3)C(=O)N2Cc2ccco2)cc1 (stereo not given) | -1.28% (inactive) |
